Data taken from PubChem BioAssay (EPA / NIEHS).
Active and inactive are the calls of the source. How the source made its calls: active means hit-call score of the fitted dose curve at least 0.9, where 1 is the maximum; inactive means score below 0.9.

Experiments:
[1] = read-out: Transforming growth factor beta 1 (TGFb1), TGFB1 (gene 7040); test: BSK_KF3CT_TGFb1: BioMAP Diversity Plus: KF3CT Assay for Transforming growth factor beta 1 (TGFb1) Biomarker Activity (AID 2283072); details: primary human keratinocytes with fibroblasts; actives raise or lower the signal
In short: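 Human keratinocyte/foreskin fibroblast co-culture; TGF-b1 measured by ELISA 24 h after dosing, fitted bidirectionally versus DMSO. Cytotoxicity checked in parallel cultures by total protein (SRB staining, 560 nm).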

[2] = read-out: C-C motif chemokine 2 (Homo sapiens) (UniProt P13500); test: BSK_KF3CT_MCP1: BioMAP Diversity Plus: KF3CT Assay for Monocyte Chemoattractant Protein 1 (MCP1/CCL2) Biomarker Activity (AID 2283073); details: primary human keratinocytes with fibroblasts; actives raise or lower the signal
In short: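 Keratinocytes and foreskin fibroblasts were co-cultured, dosed with chemical, and sampled 24 h later. MCP-1 was quantified by ELISA, and the endpoint was analyzed with bidirectional fitting using DMSO as negative control.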

[3] = read-out: Matrix Metallopeptidase 9 (MMP9), MMP9 (gene 4318); test: BSK_KF3CT_MMP9: BioMAP Diversity Plus: KF3CT Assay for Matrix Metallopeptidase 9 (MMP9) Biomarker Activity (AID 2283074); details: primary human keratinocytes with fibroblasts; actives raise or lower the signal;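 on AC50: MMP9 protein level quantified by ELISA in the co-culture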
In short: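 Human keratinocyte and foreskin fibroblast co-culture exposed to chemicals for 24 h; MMP9 biomarker measured by ELISA, bidirectional fitting relative to DMSO; cytotoxicity tracked by SRB total protein staining in parallel cultures.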

[4] = read-out: urokinase plasminogen activator (uPA), PLAU (gene 5328); test: BSK_KF3CT_uPA: BioMAP Diversity Plus: KF3CT Assay for urokinase plasminogen activator (uPA) Biomarker Activity (AID 2283075); details: primary human keratinocytes with fibroblasts; actives raise or lower the signal
In short: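 Primary human keratinocyte/foreskin fibroblast co-culture exposed to chemical; uPA measured by ELISA at 24 h. Bidirectional fit versus DMSO, with parallel SRB total-protein staining for cytotoxicity.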

[5] = read-out: CD40, CD40 (gene 958); test: BSK_LPS_CD40: BioMAP Diversity Plus: LPS Assay for CD40 Biomarker Activity (AID 2283076); details: primary human HUVEC with PBMC; actives raise or lower the signal
In short: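 CD40 signal, measured by ELISA, is fitted in both directions relative to DMSO vehicle. The system is an LPS-driven human vascular primary co-culture of endothelial cells and PBMC, sampled 24 h after compound addition.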

[6] = read-out: E-selectin (Homo sapiens) (UniProt P16581); test: BSK_LPS_Eselectin: BioMAP Diversity Plus: LPS Assay for Eselectin Biomarker Activity (AID 2283077); details: primary human HUVEC with PBMC; actives raise or lower the signal
In short: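 Signal of E-selectin, detected by ELISA, served as the endpoint; cells were umbilical vein endothelium with PBMC, read 24 h after treatment. DMSO defined baseline, and both increases and decreases were fitted.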

[7] = read-out: Interleukin-8 (IL8), CXCL8 (gene 3576); test: BSK_LPS_IL8: BioMAP Diversity Plus: LPS Assay for Interleukin-8 (IL8) Biomarker Activity (AID 2283078); details: primary human HUVEC with PBMC; actives raise or lower the signal
In short: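 Endothelial cells and PBMC from human donors are co-cultured, treated with chemicals and LPS, then assayed for IL-8 by ELISA after 24 h. Parallel SRB staining (0.1% SRB after 10% TCA fixation, 560 nm) flags cytotoxicity.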

[8] = BSK_LPS_SRB: Viability Assessment in the BioMAP Diversity Plus: LPS Assay (AID 2283079); details: primary human HUVEC with PBMC;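 further: total protein by sulforhodamine B absorbance as a cytotoxicity measure; measured one day after compound addition; fitted in both directions against DMSO so loss or gain of signal counts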
In short: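 Overt cytotoxicity was gauged by sulforhodamine B total-protein staining in a primary human vascular endothelial and mononuclear cell co-culture 24 h post-dosing. Activity was fitted in both directions relative to DMSO.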

[9] = read-out: Interleukin-1 alpha (IL1a), IL1A (gene 3552); test: BSK_LPS_IL1a: BioMAP Diversity Plus: LPS Assay for Interleukin-1 alpha (IL1a) Biomarker Activity (AID 2283080); details: primary human HUVEC with PBMC; actives raise or lower the signal
In short: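 Measured: IL-1 alpha via ELISA at 24 h in LPS-activated human umbilical vein endothelium–PBMC co-culture. Baseline: DMSO, bidirectional fitting.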

[10] = read-out: Monocyte Chemoattractant Protein-1 (MCP1), CCL2 (gene 6347); test: BSK_LPS_MCP1: BioMAP Diversity Plus: LPS Assay for Monocyte Chemoattractant Protein-1 (MCP1) Biomarker Activity (AID 2283081); details: primary human HUVEC with PBMC; actives raise or lower the signal;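 on AC50: secreted MCP-1 protein quantified by ELISA in culture supernatant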
In short: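 LPS-stimulated HUVEC/PBMC co-culture; chemical, 24 h; MCP-1 by ELISA; bidirectional fit vs DMSO; cytotoxicity via SRB (0.1% stain, 10% TCA fix, 560 nm) in parallel wells.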

Measured: AC50

E-selectin (Homo sapiens), sequence (P16581 whole entry, looked up): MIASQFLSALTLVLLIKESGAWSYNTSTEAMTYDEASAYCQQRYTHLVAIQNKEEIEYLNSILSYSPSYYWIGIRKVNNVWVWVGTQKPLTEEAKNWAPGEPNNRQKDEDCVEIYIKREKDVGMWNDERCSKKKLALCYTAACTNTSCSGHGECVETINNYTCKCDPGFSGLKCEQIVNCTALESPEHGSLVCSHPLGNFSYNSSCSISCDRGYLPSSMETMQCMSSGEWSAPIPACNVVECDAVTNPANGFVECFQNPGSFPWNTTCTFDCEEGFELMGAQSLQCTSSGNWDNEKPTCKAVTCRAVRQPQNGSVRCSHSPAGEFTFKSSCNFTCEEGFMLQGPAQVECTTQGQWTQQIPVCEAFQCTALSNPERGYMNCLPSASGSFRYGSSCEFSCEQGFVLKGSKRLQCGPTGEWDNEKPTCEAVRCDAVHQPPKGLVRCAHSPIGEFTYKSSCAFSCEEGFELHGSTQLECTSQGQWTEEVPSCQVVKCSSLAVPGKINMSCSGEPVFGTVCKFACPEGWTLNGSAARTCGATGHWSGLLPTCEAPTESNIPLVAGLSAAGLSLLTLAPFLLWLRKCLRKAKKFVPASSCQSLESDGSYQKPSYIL

N#Cc1cc(Br)c(O)c(Br)c1
active: [5] 9.86 µM | [8] 3.97 µM | [9] 20 µM
inactive: all other assays above

COc1nc(NC(C)C)nc(NC(C)C)n1
inactive: all assays above

Cc1c(F)c(F)c(COC(=O)C2C(/C=C(\Cl)C(F)(F)F)C2(C)C)c(F)c1F (centres undefined)
active: [3] 2.72 µM | [5] 13.7 µM | [7] 12.2 µM | [9] 0.3 µM
inactive: all other assays above

OC(c1ccc(Cl)cc1)(c1cncnc1)c1ccccc1Cl (centres undefined)
active: [5] 15.8 µM | [8] 23.2 µM
inactive: all other assays above

CCOC(=O)C(Cl)Cc1cc(-n2nc(C)n(C(F)F)c2=O)c(F)cc1Cl (centres undefined)
inactive: all assays above

CCON=C(CC)C1=C(O)CC(c2c(C)cc(C)cc2C)CC1=O (centres undefined)
inactive: all assays above

O=C(O)c1nc(Cl)ccc1Cl
inactive: all assays above

CNC(=S)S
inactive: [1] | [2] | [3] | [4]
active: [5] 15.7 µM | [6] 14.7 µM | [7] 20.8 µM | [8] 26.1 µM | [10] 20 µM

CC1=C(C(=O)Nc2ccccc2)SCCO1
inactive: all assays above

COP(N)(=O)SC (centres undefined)
inactive: all assays above

C=CC1(C)OC(=O)N(c2cc(Cl)cc(Cl)c2)C1=O (centres undefined)
inactive: all assays above

CCCCC(CC)COC(=O)c1ccccc1C(=O)OCC(CC)CCCC (centres undefined)
active: [7] 3.22 µM | [8] 4.97 µM
inactive: all other assays above

CC(C)C1(C)N=C(c2nc3ccccc3cc2C(=O)O)NC1=O (centres undefined)
inactive: all assays above

CC1COC(Cn2cncn2)(c2ccc(Oc3ccc(Cl)cc3)cc2Cl)O1 (centres undefined)
active: [1] 34.5 µM | [2] 34.4 µM | [3] 31.1 µM | [4] 33.9 µM | [5] 17.3 µM | [6] 20 µM | [7] 28.6 µM | [8] 28.8 µM | [9] 32 µM | [10] 31.7 µM

CC(C)(C)c1ccc(CSc2cnn(C(C)(C)C)c(=O)c2Cl)cc1
inactive: [1] | [6]
active: [2] 20 µM | [3] 18.6 µM | [4] 4.28 µM | [5] 8.25 µM | [7] 3.16 µM | [8] 7.73 µM | [9] 20 µM | [10] 5.45 µM

CCc1nn(C)c(C(=O)NCc2ccc(C(C)(C)C)cc2)c1Cl
inactive: [1]
active: [2] 27.1 µM | [3] 30.6 µM | [4] 35.4 µM | [5] 24.3 µM | [6] 20 µM | [7] 20 µM | [8] 30 µM | [9] 33 µM | [10] 29.4 µM

COC(=O)C=C(C)OP(=O)(OC)OC
inactive: all assays above

O=C(O)COc1nc(Cl)c(Cl)cc1Cl
inactive: all assays above

CCNc1nc(Cl)nc(NC(C)C)n1
inactive: all assays above

CC(Oc1ccc(Cl)cc1Cl)C(=O)O (centres undefined)
inactive: all assays above

COP(=S)(OC)Oc1nc(Cl)c(Cl)cc1Cl
active: [6] 32.5 µM | [9] 27 µM | [10] 30.4 µM
inactive: all other assays above

N#CC(CCc1ccc(Cl)cc1)(Cn1cncn1)c1ccccc1 (centres undefined)
inactive: all assays above

Fc1ccc(Oc2ccnc3cc(Cl)cc(Cl)c23)cc1
inactive: [1] | [2] | [4]
active: [3] 12.9 µM | [5] 22.8 µM | [6] 34.4 µM | [7] 28.8 µM | [8] 24 µM | [9] 14.6 µM | [10] 29.5 µM

N#Cc1nn(-c2c(Cl)cc(C(F)(F)F)cc2Cl)c(N)c1S(=O)C(F)(F)F (centres undefined)
active: [5] 14.9 µM | [6] 36.8 µM | [7] 23.4 µM | [8] 31.4 µM | [9] 35.9 µM | [10] 32.4 µM
inactive: [1] | [2] | [3] | [4]

CCOC(=O)CC(SP(=S)(OC)OC)C(=O)OCC (centres undefined)
inactive: all assays above
